# Many of the other results were omitted from the sample, so hits are more common in it than they were.
# TTR transcr act = TTR transcription activation, primary screen; SH-SY5Y TTR promoter Gaussia luciferase, luminescence; 100% = recombinant luciferase protein wells; hit rate 1.3% among 92,000; activation, % at 16.7 µM;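 active means activation above the mean of all tested compounds plus 3 SD, cut at about 9.5% in these data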;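 further: cells exposed to compounds for one day before reading; 0% = median of all test compound wells on the plate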
# HuH7 TTR inh = HuH7 TTR transcription inhibition, counter-screen; HuH7 TTR promoter-Gaussia luciferase reporter, luminescence; hit rate 4% among 1,100; shares compounds with TTR transcr act; inhibition, % at 16.7 µM; AID 1117279;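 active means average inhibition above the solvent-only control wells' mean plus 3 SD, cut at about 15% in these data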;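 further: 0% = cells with DMSO only and 100% = cells with inhibitor control FD; inhibitors lower well luminescence so higher value means more inhibition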
# TTR act confirm = confirmation of human transthyretin transcription activators | shares compounds with TTR transcr act | SHSY5Y TTR promoter Gaussia luciferase, luminescence; 100% = purified Lucia enzyme wells, no cells | activation, % at 16.7 µM | 1,100 tested, under 10 active;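 active means mean activation above a set limit taken from the earlier primary screen, cut at about 11% in these data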;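 further: 0% = DMSO-treated cells and 100% = recombinant Lucia luciferase without cells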
# * hit, by the source's call.
SMILES,TTR transcr act,others
c1ccc(Sc2ncnc3c2oc2ccccc23)nc1,18*,HuH7 TTR inh=20*;TTR act confirm=0
Nc1sccc1C(=O)c1ccccc1,9.9*,HuH7 TTR inh=-6;TTR act confirm=-1
CCC(=O)Nc1cccc(-c2csc(-c3ccccc3)n2)c1,-1,
CCCCn1nc2cc(C(=O)NCc3cc(C(F)(F)F)cc(C(F)(F)F)c3)ccc2c1OCC,1,
CCCCC(=O)Nc1cc(C)c(NC(=O)c2cccs2)cn1,-2,
CCN1C(=O)[C@H]2[C@@H](c3ccc(SC4CCCCC4)cc3)N3CCCC[C@@]3(C(=O)OC)[C@H]2C1=O,3,
COC(=O)[C@]12C[C@H](CC(=O)NCc3cccc4ccccc34)C(=O)N(Cc3ccccc3)C1=C[C@H](COCc1ccccc1)O[C@@H]2C,-1,
C[C@@H]1CCN(C2CC2)S(=O)(=O)c2c(cccc2N2CCC[C@H]2CO)O1,0,
COc1ccc(C2CC(c3ccc(OC)c(OC)c3)=NN2S(C)(=O)=O)cc1 (centres undefined),-1,
COc1ccccc1CNC(=O)C[C@@H]1C[C@H]2c3cc(NC(=O)c4ccc5c(c4)OCO5)ccc3O[C@H]2[C@@H](CO)O1,-1,
COc1ccc(C2Nc3ccccc3C(=O)N2Cc2ccc(C)o2)cc1COc1c(C)cccc1C (centres undefined),0,
C=CC1CN2CCC1CC2C(O)c1ccnc2ccc(OC)cc12 (centres undefined),13*,HuH7 TTR inh=-8;TTR act confirm=3
COc1ccc(C2=Nn3c(nnc3-c3ccc(OC)cc3)SC2)cc1,-1,
OCc1c(Cl)nc2ccccn12,2,
c1ccc(-c2ccc(CNc3nc(-c4ccccn4)nnc3-c3ccccc3)cc2)cc1,-4,
COC(=O)CNC(=O)CNC1(C(=O)NCCc2c[nH]c3ccccc23)CCCCC1,-2,
COc1ccccc1NS(=O)(=O)c1cc(NC(=O)CCNC(C)=O)ccc1C,-1,
COc1ccc(N(CC(=O)NCc2cccs2)S(=O)(=O)c2cccc(C)c2)cc1,3,
COc1cccc(NC(=O)CSc2ccc(-c3sc(C)nc3C)nn2)c1,-2,
CCCCCCC(=O)NC1CCCCN(Cc2ccc(Cl)cc2)C1=O (centres undefined),0,
CC1(c2nnnn2-c2ccc3ccccc3c2)CSCC(=O)N1C1CC1 (centres undefined),0,
CCCn1c(N)c(N(CCOC)C(=O)c2cccc(F)c2)c(=O)[nH]c1=O,-1,
CC(=O)c1c(C)[nH]c(C(=O)Nc2ccccc2C)c1C,1,
COc1ccc(C(=O)NNC(=O)C(=O)Nc2ccc(C)c(Cl)c2)cc1,1,
COCCN(C(=O)c1ccc(N(C)S(=O)(=O)c2ccc(C)cc2)cc1)c1c(N)n(CC(C)C)c(=O)[nH]c1=O,9.8*,HuH7 TTR inh=5;TTR act confirm=0
SMILES,TTR transcr act,others
COC(=O)[C@H](C)NC(=O)[C@H](CC(C)C)NC(=O)OC(C)(C)C,-2,
CS(=O)(=O)N(CC(=O)NCc1ccncc1)c1cc(Cl)ccc1Cl,0,
COC(=O)C(C)Oc1cc(C)ccc1COc1ccc(-n2nc(C)n(C(F)F)c2=O)cc1 (centres undefined),4,
COC(CNC(=O)[C@H](Cc1c[nH]c2ccccc12)NC1(C(=O)NC2CCCCC2)CCCCC1)OC,0,
O=C(O)CCc1nc(-c2cccs2)no1,-1,
CCOC(=O)c1cnc2c(-c3ccccc3)cnn2c1C,13*,HuH7 TTR inh=-2;TTR act confirm=4
O=C(NC1CCCCN(Cc2ccc(Cl)cc2)C1=O)c1cccs1 (centres undefined),1,
COc1ccc2[nH]c3c(c2c1)CCN[C@]31C(=O)N(C)c2ccc(Br)cc21,0,
O=C(O)c1ccc(-n2nnnc2SCc2ccccc2F)cc1,0,
O=C(CN1CCN(CC(=O)Nc2ccc(Cl)cc2)CC1)Nc1ccc(F)cc1,11*,HuH7 TTR inh=-1;TTR act confirm=0
CCCCC#Cc1cncc(C(=O)N/N=C/c2cccc(OC)c2)c1,-2,
Nc1nc(Nc2cccc(F)c2)nc(N2CCOCC2)c1[N+](=O)[O-],12*,HuH7 TTR inh=-9;TTR act confirm=-1
COc1ccccc1CN(CC(=O)NCc1ccco1)C(=O)CNS(=O)(=O)c1ccc(C)cc1,12*,HuH7 TTR inh=-11;TTR act confirm=-1
COc1ccc(S(=O)(=O)N(C)C[C@@H]2Oc3ccc(NS(C)(=O)=O)cc3C(=O)N([C@@H](C)CO)C[C@H]2C)cc1,-1,
Cc1ccc2nc(-c3sc4nc(C)ccc4c3N)[nH]c2c1,-2,
O=C1CCC[C@H]2C[C@H](NCc3ccc(Cl)c(Cl)c3)CC[C@]23CCCN13,-1,
CCn1cnc2c1c(=O)n(CC(=O)O)c(=O)n2Cc1ccccc1,5,
O=C(C[C@@H]1CC[C@H](NS(=O)(=O)c2ccccc2F)[C@@H](CO)O1)NCCCN1CCOCC1,0,
CS(=O)(=O)N1N=C(c2ccco2)CC1c1ccc(Br)cc1 (centres undefined),18*,HuH7 TTR inh=-19;TTR act confirm=0
CCC(c1nnc(SCC(=O)Nc2ccc(S(N)(=O)=O)cc2)n1Cc1ccccc1)N(C)C (centres undefined),1,
CC1(C)C(CO)=CC(=O)C2=C1SCC(=O)N2,11*,HuH7 TTR inh=-9;TTR act confirm=0
C=CCN(C(=O)[C@@H](C1CC1)[C@@H](O)c1ccc2ccccc2c1)c1ccccc1,-2,

# High-throughput results (PubChem)
